Measurements taken from PubChem BioAssay (NCI).
This is part of a sample that, as a whole, favours compounds with a hit. Of some 83,000 tested, about 20% had one in any assay.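 Plates (96-well) were seeded with cells, treated with compound at one concentration, and incubated for 48 hours before percent growth was determined.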 A number with no mark means an inactive call. Activity calls are given as the source filed them. The calls were made as follows: active = growth percent below 10; inactive = the rest.

How the values were obtained:
Experiment in all cases: NCI-60 one-dose screen, 48 h (100 = growth as untreated, 0 = no growth, -100 = all killed)
Conditions in all cases: 10 µM unless noted
RPMI-8226 leukemia = test system: RPMI-8226 leukemia
OVCAR-8 ovarian = test system: OVCAR-8 ovarian
OVCAR-5 ovarian = test system: OVCAR-5 ovarian
OVCAR-4 ovarian = test system: OVCAR-4 ovarian
SK-OV-3 ovarian = test system: SK-OV-3 ovarian
IGROV1 ovarian = test system: IGROV1 ovarian
OVCAR-3 ovarian = test system: OVCAR-3 ovarian
HS 578T breast = test system: HS 578T breast
NCI/ADR-RES ovarian = test system: NCI/ADR-RES ovarian
T-47D breast = test system: T-47D breast
BT-549 breast = test system: BT-549 breast
MDA-MB-435 melanoma = test system: MDA-MB-435 melanoma
SW-620 colon = test system: SW-620 colon
MCF7 breast = test system: MCF7 breast
HCT-116 colon = test system: HCT-116 colon
HCC-2998 colon = test system: HCC-2998 colon
KM12 colon = test system: KM12 colon
SR leukemia = test system: SR leukemia

Structure (SMILES) | growth (RPMI-8226 leukemia) | growth (OVCAR-8 ovarian) | growth (OVCAR-5 ovarian) | growth (OVCAR-4 ovarian) | growth (SK-OV-3 ovarian) | growth (IGROV1 ovarian) | growth (OVCAR-3 ovarian) | growth (HS 578T breast) | growth (NCI/ADR-RES ovarian) | growth (T-47D breast) | growth (BT-549 breast) | growth (MDA-MB-435 melanoma) | growth (SW-620 colon) | growth (MCF7 breast) | growth (HCT-116 colon) | growth (HCC-2998 colon) | growth (KM12 colon) | growth (SR leukemia) [%]
CNc1ccc(NC)c2c1C(=O)c1ccccc1C2=O | 90.2% | 71.5% | 101% | 68.4% | 67.4% | 69% | 95.4% | 98.5% | 88% | 37.3% | 75.7% | 110% | 92.4% | 16% | 78% | 72.3% | 64.4% | 
CCCCCS(=O)(=O)Nc1ccc(C(=O)O)cc1 |  | 106% | 111% | 103% | 99.2% | 101% | 110% | 110% | 102% | 89.2% | 107% | 106% | 106% | 97% | 102% | 114% | 103% | 95.7
COc1ccc(/C=C/c2c(C(=O)/C=C/c3cccs3)c(C)nc3ccccc23)cc1 | 56.6% | 77% | 97% | 68.7% | 79.7% | 46% | 83.6% | 84.1% | 74.1% | 47.8% | 94.3% | 68.5% | 82.5% | 53.9% | 47.5% | 85.6% | 78.9% | 
COc1ccc(S(=O)(=O)NCCNc2nccc(-c3c(-c4cccc(F)c4)nc4sccn34)n2)cc1 | 27.8% | 36.6% | 62.9% | 38.9% | 54.3% | 14.8% | 49.1% | 31.4% | 30.3% | 25% | 47% | 14.7% | 52.6% | 17.1% | 19.7% | 52.9% | 18.3% | 
COc1cc(C2NC(=O)c3ccccc3N2)ccc1OCCCCCOc1c(OC)cc(C2=NOC(c3cc(OC)c(OC)c(OC)c3)C2)cc1OC (stereo not given) | -22.2% (active) | 88.2% | 103% | 28.8% | 93.8% | 15.2% | 78.6% | 102% | 65% | 39.8% | 1.13% (active) | 23.3% | 92.8% | 32.3% | 60% | 80.5% | 91.2% | 
COc1ccc(CNC(=O)C(O)C(Cc2ccccc2)NC(=O)c2[nH]c3ccccc3c(=O)c2C)cc1OC (stereo not given) | 111% | 103% | 98.1% | 111% | 103% | 112% | 111% | 97.4% | 107% | 97.8% | 104% | 101% | 113% | 99.7% | 106% | 117% | 105% | 
O=C1N=c2cc3c(cc2=C/C1=C/c1sc(=S)n(CCc2ccc(O)cc2)c1O)OCCO3 | 33.4% | 28.6% | 64% | 80.9% | 105% | 49% | 76.1% | 74.9% | 64.7% | 81.5% | 78.5% | 61.1% | 5.91% (active) | 28.6% | 7.52% (active) | 29.4% | 52.5% | 
C[C@H]1[C@H]2[C@H]3CC[C@@H]4[C@@]5(C)C/C(=C/c6cccnc6)C(=O)C(C)(C)[C@@H]5CC[C@@]4(C)[C@]3(C)CC[C@]23CO[C@]1(C)[C@@H](C(=O)/C=C\c1cccnc1)C3 | 5.06% (active) | -13.6% (active) | -4% (active) | 18.6% | 58.9% | 1.25% (active) | -43.7% (active) | 11.2% | 2.97% (active) | 24.6% | -20.1% (active) | -7.3% (active) | -26.4% (active) | 9.88% (active) | -45.6% (active) | -67.2% (active) | -55.6% (active) | 
CCc1c2c(nc3ccc(OC(=O)NCc4ccc(B5OC(C)(C)C(C)(C)O5)cc4)cc13)-c1cc3c(c(=O)n1C2)COC(=O)[C@]3(O)CC | 10.1% | 4.49% (active) | -12.3% (active) | 6.46% (active) | -1.86% (active) | 11% | -24.7% (active) | 23.4% | -6.58% (active) | 4.82% (active) | 4.12% (active) | -35.2% (active) | 8.04% (active) | 2.39% (active) | 2.81% (active) | -8.14% (active) | -5.38% (active) | 
Oc1ccc(CN2CCC(N3CCOCC3)CC2)c2cccnc12 | 7.8% (active) | 19% | 48.8% | 30.9% | 36.1% | 34.9% | 29.9% | 24.4% | 48.3% | 16.3% | 29.8% | 16.3% | 22% | 9.1% (active) | 9.68% (active) | 51.5% | 20.9% | 
CCOc1ccccc1-n1c(CN2CCN(C(=O)COc3ccc(CNCCCCCCN4C5CCCC4CC(OC(=O)Nc4cc(C)ccc4OC)C5)cc3)CC2)nc2ccccc2c1=O (stereo not given) | -56.8% (active) | -88.4% (active) | -91.5% (active) | -84.7% (active) | -98.7% (active) | -77.4% (active) | -91.6% (active) | -42.2% (active) | 67% | -66.8% (active) | -90.8% (active) | -97% (active) | -86.8% (active) | -78.3% (active) | -91.5% (active) | -87.7% (active) | -87.2% (active) | 
O=C(CCc1nnc(CN(c2ccccc2)c2ccccc2)o1)c1nc2ccccc2[nH]1 | 70.7% | 88.3% | 108% | 82.9% | 96.2% | 74.6% | 95% | 92.3% | 91.4% | 74.4% | 84.8% | 94.3% | 103% | 76% | 73.6% | 90.3% | 99.8% | 
C=C(C)[C@@H]1CC=C2c3sc(-c4ccc(C)cc4)nc3C[C@@H](C)[C@]2(C)C1 | 109% | 99.3% | 101% | 98.2% | 97.5% | 109% | 104% | 100% | 106% | 95.4% | 109% | 101% | 103% | 96.9% | 105% | 115% | 101% | 
Cc1cc(NCCCCNc2ccnc3cc(Cl)ccc23)nc(Nc2ccc(C(=O)N3CCCCC3)cc2)n1 | -35.8% (active) | 7.65% (active) | 82.7% | 34.8% | 97.2% | 29.8% | 8.51% (active) | -28.9% (active) | 47.5% | -23.5% (active) | 92.9% | -84.3% (active) | -70.2% (active) | -49.1% (active) | -48.9% (active) | -37.5% (active) | 25.8% | 
Cc1cc(C)c(-c2c(C)cc(C)cc2CBr)c(CBr)c1 | 50.2% | 68.3% | 97.1% | 74.1% | 101% | 90.3% | 90.9% | 86.6% | 72.2% | 69.8% | 79.2% | 77% | 78.5% | 67.1% | 49.4% | 103% | 80.3% | 
